Where “and” joins values, the source holds several entries; their conditions need not be identical. Identical values can stand only once. The whole screen tested about 110,000 compounds, of which about 190 (0.17%) were called active. This is one part of a sample in which actives are shown more often than they occur. Measured potencies and affinities stand elsewhere. A number with no mark means an inactive call. Cut-off read from the data, not from the text of the source: active = inhibition above about 50%; inactive = the rest.
Target: Dual specificity protein phosphatase 6 (Rattus norvegicus) (UniProt Q64346)
Assay: inhibition of rat DUSP6 enzyme activity – biochemical, in vitro, primary screen (AID 425);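 note: plate controls were vehicle for no effect and reference inhibitor for full effect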
Details: recombinant MKP-3 phosphatase activity, fluorescence; at 20 µM; stronger effect = higher value

Dual specificity protein phosphatase 6 (Rattus norvegicus), sequence (Q64346 whole entry, looked up): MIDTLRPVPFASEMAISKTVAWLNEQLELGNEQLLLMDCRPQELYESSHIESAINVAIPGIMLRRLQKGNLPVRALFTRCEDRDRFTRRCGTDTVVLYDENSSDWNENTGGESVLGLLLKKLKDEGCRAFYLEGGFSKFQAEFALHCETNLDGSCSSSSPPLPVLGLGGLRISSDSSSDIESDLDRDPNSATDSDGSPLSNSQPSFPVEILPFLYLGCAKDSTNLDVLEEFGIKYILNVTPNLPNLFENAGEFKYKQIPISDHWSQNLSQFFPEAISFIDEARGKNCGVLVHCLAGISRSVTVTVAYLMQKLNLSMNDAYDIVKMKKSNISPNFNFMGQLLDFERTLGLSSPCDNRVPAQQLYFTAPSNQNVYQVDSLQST

Question: How did the inhibition turn out when `O=C(O)c1cccc2c1NC(c1cccc(Cl)c1Cl)C1CC=CC21` (stereo unspecified) was run?
Answer: 27.8%

Question: With `C=CCn1c(NC(=O)c2ccccc2)c(C#N)c2nc3ccccc3nc21` as the molecule, how does the inhibition read?
Answer: 23.5%

Question: `O=C(O)C1Nc2c(C(=O)N3CCOCC3)cccc2C2C=CCC12` (stereo unspecified) was tested. Which inhibition did it give?
Answer: 0.2%

Question: `C/C(=N\OCC(=O)N=Nc1c(O)n(CN2CCN(C)CC2)c2ccccc12)c1cccs1` was tested. Which inhibition did it give?
Answer: -0.1%

Question: `COc1ccc(/C=C2\SC(=O)N(CC(=O)Nc3nccs3)C2=O)cc1OC` was tested. Which inhibition did it give?
Answer: 0%

Question: For `CNc1ccc2[nH]nc3c2c1C(=O)c1ccccc1-3`, which inhibition is on record?
Answer: -22.4%

Question: `CCc1ccc(OCC(=O)NCCN(C)C)c(Br)c1` was tested. Which inhibition did it give?
Answer: -12%

Question: For `Cc1c(CCC(=O)O)c(=O)oc2cc3occ(-c4ccc(F)cc4)c3cc12`, which inhibition is on record?
Answer: 8.5%

Question: How did the inhibition turn out when `Cc1cc2nc(-c3ccc(SCC(=O)N4CCOCC4)nc3)[nH]c2cc1C` was run?
Answer: 3.3%

Question: `Cn1cnnc1Sc1nc2c(c(=O)n(C)c(=O)n2C)n1C` was tested. Which inhibition did it give?
Answer: -3.7%

Question: `Cc1nc2c3ccccc3n(CC#N)c(=O)n2n1` was tested. Which inhibition did it give?
Answer: -2.1%

Question: `CCOc1ccc(N2C(=O)/C(=C/c3ccc(I)o3)C(=O)NC2=S)cc1` was tested. Which inhibition did it give?
Answer: 107% (active)

Question: With `CCCC(=O)OCC(=O)Nc1cc(C(C)(C)C)nn1-c1ccccc1` as the molecule, how does the inhibition read?
Answer: -0.4%

Question: Which inhibition does the source give for `O=C1c2ccccc2-c2onc3ccc(Cl)c1c23` here?
Answer: 13.1%

Question: How did the inhibition turn out when `Brc1ccc(-c2nc(Cc3ccccc3)no2)cc1` was run?
Answer: -2.5%

Question: Which inhibition does the source give for `Cc1cc(Nc2ccccc2)n(-c2ccccc2)n1` here?
Answer: -6.8%

Question: For `O=c1oc2c(O)c(O)ccc2c2c1CCC2`, which inhibition is on record?
Answer: 7.2%

Question: `O=[N+]([O-])c1ccc(C(O)CN2CCN(C/C=C/c3ccccc3)CC2)cc1` (stereo unspecified) was tested. Which inhibition did it give?
Answer: 3.6%

Question: `Cc1ccccc1N1C(=O)/C(=C\c2cccs2)SC1=S` was tested. Which inhibition did it give?
Answer: 0.2%

Question: For `O=C(O)c1cccc(-c2ccc(/C=N/Nc3ccc([N+](=O)[O-])cn3)o2)c1`, which inhibition is on record?
Answer: 51.1% (active)

Question: How did the inhibition turn out when `N#Cc1c(N)nc(SCC(=O)c2ccccc2)c(C#N)c1-c1ccc(Cl)cc1` was run?
Answer: 6.2%

Question: For `Cc1cc(C)n(C(=O)CNC(=O)c2ccco2)n1`, which inhibition is on record?
Answer: 1.1% and -4%

Question: Which inhibition does the source give for `O=[N+]([O-])c1cccc(S(=O)(=O)Nc2ccccc2-c2ccccc2)c1` here?
Answer: -0.7%

Question: Which inhibition does the source give for `Cc1ccc(S(=O)(=O)NC(=O)N2CCc3ccccc32)cc1` here?
Answer: 4.5%

Question: How did the inhibition turn out when `CN1C(=O)c2oc3ccc(Br)cc3c(=O)c2C1c1ccncc1` (stereo unspecified) was run?
Answer: 2.2%

Question: How did the inhibition turn out when `Cc1cccc(C=Nc2ccc(-c3nc4ccc(C)cc4s3)cc2)c1` was run?
Answer: -2.3%

Question: For `O=C(Nc1cccc(NC(=O)c2cccnc2)c1)c1cccnc1`, which inhibition is on record?
Answer: 5.6%

Question: Which inhibition does the source give for `Cc1ccc(C(=O)Nc2ccccc2C(=O)N2CC(C)OC(C)C2)cc1` (stereo unspecified) here?
Answer: 1.8%

Question: For `Cc1ccccc1S(=O)(=O)N=C1C=CC(=O)C(Cl)=C1`, which inhibition is on record?
Answer: 3.1%

Question: `COc1ccc(/C=N/NC(=O)c2cc(-c3ccc(Cl)cc3)n[nH]2)cc1` was tested. Which inhibition did it give?
Answer: 3.6%

Question: How did the inhibition turn out when `O=C(O)c1cc(-c2ccc(/C=N/Nc3ccc([N+](=O)[O-])cn3)o2)ccc1Cl` was run?
Answer: 7.3%

Question: `O=C(Cn1c(O)c(N=NC(=O)C(=O)Nc2ccc([N+](=O)[O-])cc2)c2ccccc21)Nc1ccccc1` was tested. Which inhibition did it give?
Answer: -0.4%

Question: `Cc1cc(Cl)ccc1OCCCC(=O)NC1CCN(C)CC1` was tested. Which inhibition did it give?
Answer: -4.9%

Question: For `COC(CNS(=O)(=O)c1ccc(Cl)cc1)c1ccccc1` (stereo unspecified), which inhibition is on record?
Answer: -0.6%

Question: Which inhibition does the source give for `COc1ccc(NC(=O)c2ccco2)cc1NC(=O)c1ccco1` here?
Answer: 0.7%

Question: How did the inhibition turn out when `O=C(c1cc2ccccc2oc1=O)N1CCCN(C(=O)c2cc3ccccc3oc2=O)CC1` was run?
Answer: 3.4%

Question: Which inhibition does the source give for `CN1C(=O)NC(=O)/C(=C/c2ccc(-c3ccc([N+](=O)[O-])cc3Cl)o2)C1=O` here?
Answer: 12%

Question: For `O=C1/C(=C/c2ccccc2[N+](=O)[O-])SC(=S)N1Cc1ccco1`, which inhibition is on record?
Answer: 84.3% (active)

Question: For `O=C(NN=C1CCN(Cc2ccccc2)CC1)c1sc2ccccc2c1Cl`, which inhibition is on record?
Answer: 0.3%

Question: How did the inhibition turn out when `COc1ccccc1/C=C1/C(=O)NC(=O)N(c2ccccc2OC)C1=O` was run?
Answer: -1.2%

Question: How did the inhibition turn out when `CC1=C(C(=O)Nc2cccc(C)c2)C(c2cc(Br)ccc2O)NC(=O)N1` (stereo unspecified) was run?
Answer: -0.3%

Question: With `O=C(O)COc1ccc2c(=O)c(-c3ccc(Cl)cc3)coc2c1` as the molecule, how does the inhibition read?
Answer: 2%

Question: With `Oc1ccc(C=Nc2ccc(O)cc2)cc1` as the molecule, how does the inhibition read?
Answer: 51% (active)

Question: Which inhibition does the source give for `Cc1ccsc1C=Nc1ccc(O)cc1` here?
Answer: -7%

Question: `O=C(NCCN1CCOCC1)c1cccc(S(=O)(=O)N2CCCCCC2)c1` was tested. Which inhibition did it give?
Answer: -10.5%

Question: `CC(C)c1ccc(N2C(=O)NC(=O)/C(=C/c3ccc(Br)o3)C2=O)cc1` was tested. Which inhibition did it give?
Answer: 58.6% (active)

Question: For `CCOc1ccc(N2C(=O)NC(=O)/C(=C\c3ccc(I)o3)C2=O)cc1`, which inhibition is on record?
Answer: 5.3%

Question: For `CCOC(=O)C(C(=O)OCC)c1cc(Br)c2noc3c2c1C(=O)c1ccccc1-3`, which inhibition is on record?
Answer: 23.6%

Question: For `CCn1c(/N=C/c2c(O)ccc3ccccc23)nc2ccccc21`, which inhibition is on record?
Answer: 78.4% (active)

Question: Which inhibition does the source give for `O=C(NCC1CCCO1)c1ccc(Cl)cc1` (stereo unspecified) here?
Answer: -0.2%

Question: Which inhibition does the source give for `O=C(c1ccccc1)c1cc(Cl)ccc1N=Cc1ccc([N+](=O)[O-])s1` here?
Answer: 0.8%

Question: With `COc1cccc(C2=NN(C(=O)COc3ccccc3)C(O)(C(F)(F)F)C2)c1` (stereo unspecified) as the molecule, how does the inhibition read?
Answer: 1.7%

Question: How did the inhibition turn out when `COC(=O)c1ccc(-n2c(C)cc(/C=N/n3cnnc3)c2C)cc1` was run?
Answer: -6.7%

Question: With `Cc1c(O)ccc2c1oc(=O)c1ccccc12` as the molecule, how does the inhibition read?
Answer: 1.2%

Question: With `CN(C)C1=C/C(=N/S(=O)(=O)c2ccccc2)c2ccccc2C1=O` as the molecule, how does the inhibition read?
Answer: 13.9%

Question: `COc1ccc(C2=NN(CN3C(=O)C(=O)c4ccccc43)C(c3ccccc3)C2)cc1` (stereo unspecified) was tested. Which inhibition did it give?
Answer: 1.1%

Question: `O=C(NCCCn1ccnc1)c1cnn2c(C(F)(F)F)cc(-c3ccc(Br)cc3)nc12` was tested. Which inhibition did it give?
Answer: 2.4%

Question: How did the inhibition turn out when `O=C(O)CC(NC(=O)C(c1ccccc1)c1ccccc1)c1ccco1` (stereo unspecified) was run?
Answer: -9.2%

Question: How did the inhibition turn out when `O=C(O)/C=C/C(=O)Nc1ccc(NC(=O)c2ccccc2)c(Cl)c1` was run?
Answer: 1.5%

Question: Which inhibition does the source give for `COc1ccc(NC(=O)C(=O)NCc2ccco2)cc1Cl` here?
Answer: -2.8%

Question: With `O=C1NC(=S)N(c2ccccc2F)C(=O)/C1=C/c1ccc(OCc2cccc(C(=O)O)c2)cc1` as the molecule, how does the inhibition read?
Answer: 68.5% (active)

Question: For `O=C(c1ccc(N2CCN(C(=O)c3ccccc3F)CC2)cc1)c1cccc(F)c1`, which inhibition is on record?
Answer: 4.1%

Question: `O=C1C=C/C(=N\S(=O)(=O)c2ccc(Cl)c([N+](=O)[O-])c2)c2ccccc21` was tested. Which inhibition did it give?
Answer: 57.6% (active)

Question: For `O=C(CSc1nc2ccc(N3C(=O)c4ccccc4C3=O)cc2s1)Nc1cccc([N+](=O)[O-])c1`, which inhibition is on record?
Answer: 14.1%

Question: `Cc1ccc(-c2csc3nnc(SCC(=O)Nc4nsc(-c5ccccc5)n4)n23)cc1` was tested. Which inhibition did it give?
Answer: -3.1%

Question: `CN(C)c1ccc(NC(=S)Nc2ccccc2)cc1` was tested. Which inhibition did it give?
Answer: 0.8%

Question: With `CCC(=O)N1c2ccc(S(=O)(=O)CCC(=O)N3CCn4c3nc3ccccc34)cc2CC1C` (stereo unspecified) as the molecule, how does the inhibition read?
Answer: 6.1%

Question: For `Cn1cccc1Cc1nnc(SCC(=O)Nc2nc3ccccc3s2)n1CCc1ccccc1`, which inhibition is on record?
Answer: -4.6%

Question: Which inhibition does the source give for `CN(C(=S)Nc1ccccc1)c1ccccc1` here?
Answer: 50.8% (active)

Question: How did the inhibition turn out when `COC(=O)c1c(N=CN(C)C)c(C#N)c(C)n1-c1ccccc1` was run?
Answer: 4.3%

Question: How did the inhibition turn out when `CCC1=NN2C(=N)/C(=C/c3ccc(OCCOc4cccc(OC)c4)cc3)C(=O)N=C2S1` was run?
Answer: -1.7%

Question: `O=C(CSc1ccccn1)N/N=C\c1c[nH]c2ccccc12` was tested. Which inhibition did it give?
Answer: -0.6%

Question: With `CCCCCCCCNC(=O)CCC(=O)O` as the molecule, how does the inhibition read?
Answer: -1.5%

Question: `O=[N+]([O-])c1ccc(C=Nc2ccc(Cl)c([N+](=O)[O-])c2)s1` was tested. Which inhibition did it give?
Answer: 67.5% (active)

Question: Which inhibition does the source give for `COc1ccc([N+](=O)[O-])cc1NC(=O)c1ccc(N(C)C)cc1` here?
Answer: 1.4%

Question: Which inhibition does the source give for `Cc1c(C#N)c2nc3ccccc3n2c(=O)/c1=C/c1sc2ccccc2c1O` here?
Answer: 4.2%

Question: `CC(C)(C)C1=CC(=O)C=C(C(C)(C)C)C1=O` was tested. Which inhibition did it give?
Answer: 6.8%

Question: How did the inhibition turn out when `O=c1oc2cc(O)c([N+](=O)[O-])cc2cc1-c1csc(-c2ccc(Cl)cc2)n1` was run?
Answer: 6.8%

Question: How did the inhibition turn out when `Oc1c(Br)cc(Br)cc1/C=N/c1ncn[nH]1` was run?
Answer: 5.8%

Question: How did the inhibition turn out when `Cn1c(/C=C/c2ccc(Br)cc2)nc2ccccc2c1=O` was run?
Answer: 0.8%

Question: Which inhibition does the source give for `Cc1ccc(N=C2NC(=O)/C(=C/c3ccc(O)c([N+](=O)[O-])c3)S2)cc1Cl` here?
Answer: 82.6% (active)

Question: With `O=c1[nH]c(=S)n(-c2ccccc2F)c(O)c1C=C1C=CC=N1` as the molecule, how does the inhibition read?
Answer: 60.5% (active)

Question: Which inhibition does the source give for `COc1ccc(N(CC(=O)NCC2CCCO2)S(=O)(=O)c2c(C)noc2C)cc1` (stereo unspecified) here?
Answer: -8.1%

Question: For `O=C(O)c1ccc(NC2=C(N3CCCCC3)C(=O)c3ccccc3C2=O)cc1`, which inhibition is on record?
Answer: 1.7%

Question: With `CCn1cc(C(=O)NC2CCC(C)CC2)c(=O)c2cc(S(=O)(=O)N3CCCCC3)ccc21` (stereo unspecified) as the molecule, how does the inhibition read?
Answer: 56.1% (active)

Question: Which inhibition does the source give for `Oc1c(Br)ccc(Cl)c1C=Nc1cccc2nsnc12` here?
Answer: 117% (active)

Question: `O=C(O)c1cccc2c1NC(c1ccc(Cl)cc1)C1CC=CC21` (stereo unspecified) was tested. Which inhibition did it give?
Answer: 69.9% (active)

Question: How did the inhibition turn out when `O=P(c1ccccc1)(c1ccccc1)C(O)c1ccco1` (stereo unspecified) was run?
Answer: 4.6% and -1.6%

Question: Which inhibition does the source give for `Cc1nonc1NC1(O)C(=O)c2ccccc2C1=O` here?
Answer: 106% (active)

Question: With `O=C(CNc1cccc2ccccc12)N/N=C/c1cn(Cc2ccccc2)c2ccccc12` as the molecule, how does the inhibition read?
Answer: 4.7%

Question: `NC(=O)C1C(=O)Oc2ccccc2C1=O` (stereo unspecified) was tested. Which inhibition did it give?
Answer: 1.6%

Question: How did the inhibition turn out when `O=[N+]([O-])c1ccc(OCCCCCN2CCCCC2)cc1` was run?
Answer: 0.4%

Question: With `O=C1N=c2ccccc2=C1c1sc(=Nc2ccccc2)n(-c2ccccc2)c1O` as the molecule, how does the inhibition read?
Answer: -2%

Question: Which inhibition does the source give for `Cc1cc(C)cc(N2C(=O)NC(=O)/C(=C\c3ccc([N+](=O)[O-])o3)C2=O)c1` here?
Answer: 25.1%

Question: How did the inhibition turn out when `CCOc1ccc(C(=O)NCc2ccc3c(c2)OCO3)cc1` was run?
Answer: -3%

Question: How did the inhibition turn out when `O=C(COc1ccc(Cl)cc1)Nc1ncccn1` was run?
Answer: -2.2%
